Measurements published in PubChem BioAssay (NCATS).
Inconclusive results are not listed. Activity calls are given as the source filed them. Calls follow the shape of the dose curve; as a rule, active = well fitted inhibition curve with a large enough effect; inconclusive = small, poorly fitted or top-dose-only effect; inactive = flat fitted curve, though single readings scatter.

System: W2
Assay: qHTS profiling for inhibitors of Plasmodium falciparum proliferation (AID 504749); also: nearly all actives have a fitted effect of over 60% in size
Settings: P. falciparum in erythrocytes, SYBR Green DNA, 72 h; series mostly up to 12.8 µM
Outline: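 Parasite proliferation within erythrocytes, 72 h exposure. Endpoint: SYBR Green I fluorescence after overnight lysis at room temperature. Controls: 0.29 uM artemisinin, DMSO.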
Potency is read from the fitted curve at half-maximal effect.

Potency, inactive:
CC1(C)S[C@H]2C(NC(=O)[C@@H](N)c3ccc(O)cc3)C(=O)N2[C@@H]1C(=O)O (some centres not stated), CN(C)CCc1c[nH]c2ccc(CC3COC(=O)N3)cc12 (configuration not stated), C[C@@]12CCC(=O)C=C1C=CC1C2CC[C@]2(C)C1CC[C@@]21CCC(=O)O1 (some centres not stated), CC(=O)O[C@@]1(C(C)=O)CCC2C3CC(C)C4=CC(=O)CC[C@@]4(C)C3CC[C@]21C (some centres not stated), N[C@@H]1C(O)OC(CO)C(O)C1O (some centres not stated), CC(=O)[C@]1(O)CCC2C3C=C(Cl)C4=CC(=O)C5CC5[C@@]4(C)C3CC[C@]21C (some centres not stated), C[C@@]12C=CC(=O)C=C1CCC1C3CC(O)[C@@](O)(C(=O)CO)[C@]3(C)CC(O)[C@]12F (some centres not stated), CCC(C)C(=O)OC1CC(O)C=C2C=CC(C)C(CCC(O)CC(O)CC(=O)O)C21 (configuration not stated)

Potency, active:
NC(CCC(=O)N[C@@H](CS)C(=O)NCC(=O)O)C(=O)O (some centres not stated) 3.01 µM, CC(C)Oc1ccc2c(=O)cc(-c3ccccc3)oc2c1 0.0478 µM, CCCCCCCCCc1ccc(OCCOCCOCCOCCOCCOCCOCCOCCOCCO)cc1 15.1 µM, CC(=O)OCC(=O)[C@@]12OC3(CCCC3)OC1CC1C3CCC4=CC(=O)C=C[C@@]4(C)[C@]3(F)C(O)C[C@]12C (some centres not stated) 10.7 µM, CCC1OC(=O)CC(O)C(C)[C@@H](O[C@@H]2OC(C)[C@H](O[C@@H]3C[C@@](C)(O)C(O)C(C)O3)C(N(C)C)C2O)[C@H](CC=O)CC(C)C(=O)/C=C/C(C)=C/[C@@H]1COC1OC(C)C(O)C(OC)[C@@H]1OC (some centres not stated) 0.849 µM, C=Cc1c(C)/c2[n-]/c1=C\c1[n-]c(c(CC)c1C)/C=c1\[n-]c3c(c1C)C(=O)C(C(=O)[O-])C=3c1[n-]c(c(C)c1CCC(=O)[O-])\C=2.[Cu].[Na+].[Na+] (configuration not stated) 12 µM, CCC(=O)O[C@@]1(C(=O)CCl)C(C)CC2C3CCC4=CC(=O)C=C[C@@]4(C)[C@]3(F)C(O)C[C@]21C (some centres not stated) 5.36 µM, COC1OC(CO)C(OC2OC(C(=O)O)C(OC3OC(COS(=O)(=O)O)C(OC4OC(C(=O)O)C(OC5OC(CO)C(OC6OC(C(=O)O)C(OC7OC(COS(=O)(=O)O)C(OC8OC(C(=O)O)=C[C@H](O)C8OS(=O)(=O)O)C(O)C7NC(C)=O)[C@@H](O)C6O)C(O)C5NC(C)=O)[C@@H](O)C4O)C(O)C3NC(C)=O)[C@@H](O)C2O)C(O)C1NC(C)=O (some centres not stated) 6.75 µM, COC1CC(O[C@H]2/C(C)=C/CC3CC(C[C@]4(CCC(C)C(C5CCCCC5)O4)O3)OC(=O)[C@H]3C=C(C)/C(=N/O)C4OC/C(=C\C=C\[C@@H]2C)[C@@]43O)OC(C)C1O (some centres not stated) 13.5 µM
